# Bioassay records as filed in PubChem BioAssay.
# The sample as a whole holds a higher share of hits than the screen did.
# Tgondii IFNg: T. gondii growth inhibition with IFN-gamma, primary screen, cell-based | Toxoplasma gondii growth in IFN-gamma-treated host cells; stronger effect = lower value | activity change, negative = inhibition, % (concentration not given with the values) | 3.8% of 69,000 active; in the data active = activity change below about -70%, passing the limit was not always enough;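 also: host cells are HeLa cells infected with Toxoplasma gondii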
# Numbers stand for hits; 0 = inactive; ! = a repeat was not active.
SMILES,Tgondii IFNg
COc1ccc(C2NCCc3c2[nH]c2ccccc32)cc1CN1CCN(c2ccc([N+](=O)[O-])cc2)CC1 (stereo not given),-117.3
COc1ncccc1-c1nc(C(F)(F)F)nc(C)c1C,0
Cn1c(CN2CCCCC2)nc2cc(NC(=O)COc3ccc4c(c3)OCO4)ccc21,0
NC(=O)c1cccnc1N1CCN(c2nccc(CCC(F)(F)F)n2)CC1,0
CSC[C@H](N)C(=O)O,0
O=S(=O)(c1ccccc1)N1CCC(c2nc3ccc(-c4ccncc4)cn3n2)CC1,0
CC(C)c1ncc(C(=O)N2CCCC3(C2)C(=O)Nc2ccccc23)c(=O)[nH]1 (stereo not given),0
CN1C(=O)c2cc(NC(=O)c3cccc(F)c3)ccc2OC[C@@H]2O[C@H](CC(=O)NCC3CCCCC3)CC[C@@H]21,0
COc1ccc(NC(=S)NCCSc2ccc(Cl)cc2)cc1,0
CN(C)C(=O)[C@]12CCCN(C(=O)c3ccccn3)C[C@@H]1CN(c1ccccn1)C2,0
CC(=O)N1CCc2cc(NCc3cn(CCN4CCOCC4)c4ccccc34)ccc21,0
Cc1ccc(CC(=O)N2CCn3cc(Cn4cncn4)nc3C2)cc1,-74
COC1CCCC(C(=O)N2CCC3(CC2)C(=O)Nc2ccc(-c4ccc(C(N)=O)cc4)cc23)C1 (stereo not given),0
CC(=O)O[C@]1(C(C)=O)CC[C@H]2[C@@H]3C=C(C)C4=CC(=O)CC[C@@H]4[C@H]3CC[C@@]21C,0
CCOC(=O)c1nc(Nc2cc(C)c(Cl)cc2OC)c2ccccc2n1,0
O=C(Cn1ncc2c(N3CCCC3)ncnc21)NCCCc1ccccc1,0
Cc1cccc(NC(=O)Cn2c(=O)cc(C(=O)N3CCc4ccccc4C3)c3ccccc32)c1C,0
O=C(CN1C(=O)CCc2cc(Br)ccc21)NCc1ccccc1,0
COc1cccc(NC(=O)Nc2ccc3c(c2)C(=O)N(C)C[C@H](OC)[C@@H](C)CN[C@H](C)CO3)c1,0
CCOc1ccc(NC(=O)Nc2ccc(-c3nc(-c4cccc(Br)c4)co3)cc2)cc1,0
CO[C@H]1CCN(S(=O)(=O)C2CC2)[C@H]1Cc1ccccc1,0
Cc1ccc(C(=O)NCCSCc2ccccc2Cl)cc1,0
CC(NC(=O)c1cccc(Cn2cccn2)c1)c1nc2c(s1)CCCC2 (stereo not given),0
Cc1cc(C)cc(NC(=O)N2CCC(c3nc(C(=O)N4CCCC4)c(C)o3)CC2)c1,0
Cc1nc(-c2cccc(F)c2)sc1CCNC(=O)c1ccc(C(C)(C)C)cc1,0
SMILES,Tgondii IFNg
CC(C)N(C(=O)c1ccccc1-c1ccccc1C(=O)N(C(C)C)C(C)C)C(C)C,-87
CCN1c2ccccc2-n2cccc2C12CCN(C(=O)Nc1ccccc1C)CC2,-82.2
CCCN1C(=O)CCc2cc(NC(=O)C(CC)c3ccccc3)ccc21 (stereo not given),-82
Cc1c(Cl)cccc1NC(=O)c1c(O)c2ccccc2[nH]c1=O,0
C#C[C@]1(OC(C)=O)CC[C@H]2[C@@H]3CCC4=C[C@@H](OC(C)=O)CC[C@@H]4[C@H]3CC[C@@]21C,0
CCOC(=O)c1nc(NCCCN2CCN(c3cc(C)ccc3C)CC2)c2ccccc2n1,0
O=C(CSc1cccs1)NCCSCc1ccco1,0
CCc1ccc(C(=O)Nc2ccc3c(c2)CCC(=O)N3CCOC)cc1,-74
CCc1ccccc1S(=O)(=O)NCC(c1cccnc1)c1cn(C)c2ccccc12 (stereo not given),-83.0
CN(C)c1nc2c(c(N3CCN(C(=O)c4ccco4)CC3)n1)CN(Cc1ccccc1)CC2,0
CCN1Cc2ccccc2CC2(CCN(CC(=O)O)CC2)C1=O,0
COc1ccc(-c2nc(CNS(=O)(=O)c3ccc(OC)cc3)c(C)o2)cc1,0
COCC(NC(=O)c1c(C)nc2cc(C)ccn12)c1ccnn1C (stereo not given),0
Cc1cnn(Cc2nc(-c3ccc(NC(=O)c4ccc(Cl)cc4)cc3)oc2C)c1,-86.9
CN1CCN(C2CCN(C(=O)Nc3cc(Oc4ccc(NC(=O)C5(C(=O)Nc6ccc(F)cc6)CC5)c(F)c4)ccn3)CC2)CC1,0
Cc1cc(SCC(=O)Nc2ccccc2)nc(SCc2ccc(Cl)cc2)n1,0
[O-][NH2+]c1ccc(O)c2ncccc12,-84!
CC1CCN(S(=O)(=O)c2ccc3c(ccc(=O)n3CC(=O)NC(C)C)c2)CC1,0
CCN1c2cc(C)ccc2-n2cccc2C12CCN(S(=O)(=O)c1cc(Cl)ccc1OC)CC2,-106
CCN(C(=O)c1coc2ccccc12)C(C)CO (stereo not given),0
Cc1ccc(Nc2nc(C(=O)NCc3ccccc3)nc3ccccc23)cc1,0
NC(=O)C1CCCN(CCCn2cnc(-c3ccccc3)c2-c2ccsc2)C1 (stereo not given),0
Cc1[nH]c2c(C)ccc(C)c2c1CC(=O)NCc1nnc2n1CCCCC2,0
Cc1ccc(Cl)cc1NC(=O)Cn1c(=O)cc(C(=O)N2CCCC2)c2ccccc21,0
O=C(NCCc1csc(-c2ccc(C(F)(F)F)cc2)n1)C(=O)Nc1ccc([N+](=O)[O-])cc1,0
SMILES,Tgondii IFNg
COc1ccc(S(=O)(=O)N2CCC3(CC2)Nc2ccc(Cl)cc2-n2cccc23)cc1,0
COc1cccc(CNC(=O)Cn2ncc3c(N4CCCC4)ncnc32)c1,0
Cc1ncc(CN2CCC(CNS(=O)(=O)C3CC3)C2)cn1 (stereo not given),0
COCCN1C[C@@H]2CN(S(=O)(=O)c3cccs3)C[C@H]2C1=O,0
CCCCSc1nc2sc3c(c2c(=O)n1-c1ccc(C)cc1)CCC3,0
COc1ccc(S(=O)(=O)N(C)C[C@@H]2Oc3c(NC(=O)c4nc5ccccc5s4)cccc3C(=O)N([C@H](C)CO)C[C@@H]2C)cc1,0
CNC(=O)c1ccc(-c2ccc(CNC(=O)COC)cc2)nc1C,-73.9
COc1ccc(-c2ccc(Nc3ccc(C(=O)N4CCCCCC4)cc3)nn2)cc1,-83.6
Cc1cnn(Cc2nc(-c3ccc(NC(=O)c4ccccc4Cl)cc3)oc2C)c1,-84.3
CCn1c(CNS(=O)(=O)c2ccc3c(c2)CC(C)N3C(C)=O)nc2ccccc21 (stereo not given),0
CCc1ccccc1NC(=O)Cn1c(=O)cc(-c2nc(C)no2)c2ccccc21,0
Cc1ccc(Nc2nc(C(=O)NC3CCCC3)nc3ccccc23)cc1,0
Cc1cccc(CN2CCN(Cc3ccc(N(C)C)nc3)CC2)c1,0
CCOC(=O)c1cc(C#N)c(Sc2nnc(SC)s2)nc1C(F)(F)F,0
Cc1cccc(-c2ccc(CC3CN(C(=O)C(C)Cn4cccn4)CCNC3=O)cc2)c1 (stereo not given),0
COCCC(=O)c1cc(-c2ccn(-c3ccccc3)n2)n2ccccc12,0
COc1ccc(CNC(=O)CCC2N=C3c4ccccc4N=C(SCc4cc(=O)n5cc(Cl)ccc5n4)N3C2=O)cc1 (stereo not given),0
COc1cccc(S(=O)(=O)Nc2ccc3c(c2)C(=O)N(C)C[C@H](OC)[C@H](C)CN(Cc2ccccc2F)[C@@H](C)CO3)c1,0
O=C(CCCCCCC(=O)Nc1ccccc1)NO,-84!
CC(C)Cc1nc(CNC(=O)c2cnc(-c3ccccc3)nc2)no1,0
Cc1ccc(OCC(=O)N2CCOCC2c2csc(C)n2)cc1 (stereo not given),0
O=C(O)c1ccccc1,0
COc1ccc(CN2CCC3(CC2)CC(c2cccnc2)CO3)cc1 (stereo not given),0
CCCCN(CCCC)c1ncnc2c1sc1nc3c(cc12)COC(C)(C)C3,-103.4
O=C(OOC(=O)c1ccccc1)c1ccccc1,0
C=C/C=C(\C(C)=C(C)C)N(C(=O)NCc1ccccc1)C1=NCCCS1,0
COc1cc(CNC(=O)C2(C)CCN(C(=O)c3cc(OC)c(OC)c(OC)c3)CC2)cc(OC)c1,0
CCC(Nc1ccc(Cl)cc1)C(=O)N1CCC2(CC1)CN(C)CCN2C (stereo not given),0
